In the library only some 1.2% were active in any assay of this set; here they are far more common.
GLA spleen mod = inhibits or activates alpha-galactosidase in human spleen homogenate; human spleen homogenate, 4MU-alpha-Gal fluorescence, 40 min; P06280; Potency, µM (top dose mostly 80 µM), for the others: at the top dose activity change, negative = inhibition, usual class: inhibitors; 0.008% of 240,000 active;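 further: potency means the concentration at half of the fitted maximal effect; 0% = enzyme with vehicle and -100% = no enzyme basal signal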
Target sequence (P06280 32-429 limits assumed): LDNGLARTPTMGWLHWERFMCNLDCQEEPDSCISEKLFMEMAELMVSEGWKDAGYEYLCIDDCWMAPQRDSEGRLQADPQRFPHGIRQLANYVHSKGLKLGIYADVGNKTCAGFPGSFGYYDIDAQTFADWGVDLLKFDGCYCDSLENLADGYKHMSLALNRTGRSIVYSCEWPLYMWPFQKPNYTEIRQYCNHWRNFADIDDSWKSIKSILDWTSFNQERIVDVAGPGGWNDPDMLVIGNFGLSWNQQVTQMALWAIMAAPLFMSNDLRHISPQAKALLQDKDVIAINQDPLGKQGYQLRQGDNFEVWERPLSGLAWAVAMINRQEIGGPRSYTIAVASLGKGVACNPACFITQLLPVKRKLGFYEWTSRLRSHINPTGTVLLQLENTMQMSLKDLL
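qHTS titration in buffer at pH 5.0. Alpha-galactosidase activity in spleen homogenate was measured via 4-methylumbelliferone release from 1 mM fluorogenic substrate after 40 min at 37C and a pH 10 stop. AC50 came from Hill fits of control-normalized data.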
HTT aggregate = inhibitors of mutant huntingtin aggregate formation in PC12 cells; PC12 HttQ103-GFP aggregates, Acumen cytometry, 40 h; Potency, µM (titrated, usually from 46.1 µM), without a hit: top-dose activity change, negative = inhibition, most hits filed as inhibitors; 1.1% of 220,000 active; AID 1688; further: potency means the concentration at half of the fitted maximal effect; on the % scale 0 is the no-effect control and ±100 the full control effect; nearly all actives have a fitted effect of over 60% in size
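PC12/HTTQ103-GFP, ecdysone-inducible; teb 100 nM; cpd qHTS titration; GFP aggregates read on laser cytometer, Ex 488/Em 500-530 nm.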
HTT ATP protect = cytoprotection in Huntington HTT-Q103 PC12 cell model; PC12 HTT-Q103 induced, cytoprotection, ATP luminescence, 40 h; Potency, µM (top dose mostly 56.4 µM), for the others: cytoprotection (ATP increase), most hits filed as activators; 0.14% of 230,000 active; further: potency means the concentration at half of the fitted maximal effect; % of control where 0% means no effect; nearly all actives have a fitted effect of over 45% in size
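Huntington model: PC12 line, ecdysone-inducible HTTQ103 exon1–GFP, tebufenozide 100 nM. Test articles in a dose series. Endpoint luminescence from cellular ATP.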
GLA inh pH 4.5 = alpha-galactosidase A (human) inhibition, pH 4.5 | P06280 | purified enzyme, 4-MU-alpha-Gal fluorescence, pH 4.5 | activity change, negative = inhibition, % at 105 µM | 230,000 tested, under 10 active;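 further: 0% = full activity with enzyme and -100% = basal without enzyme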
Active calls of the source: *; ? = inconclusive; nt = not tested or not shown; [ ] = remark or other dose. The call rests on the fitted dose curve; in most records, active means well fitted curve in the direction sought with a large enough effect; inconclusive means small, poorly fitted or top-dose-only effect, or another doubt; inactive means no such curve, though single readings can be large; an effect the other way counts as inactive or inconclusive.

SMILES	GLA spleen mod	HTT aggregate	HTT ATP protect	GLA inh pH 4.5
C/C=C1\COC(C(=O)NCc2cccc(OC)c2OC)(C(F)(F)F)C=C1C=C(C)C (configuration not stated)	3.9%	nt	nt	nt
O=C(N/C(=C/c1ccc(Cl)cc1)c1nc2ccccc2[nH]1)c1ccco1	-2.7%	8.7%	2.6%	8.1
O=C1CC(=O)N(CCc2ccccc2)C(=O)N1CCc1ccccc1	-5.1%	0.398µM*	-9.1%[0.074 µM]	-6.7
Cc1noc(C)c1-c1ccc2ncnc(NCc3ccc(C(F)(F)F)o3)c2c1	-1.2%	nt	nt	nt
O=C(O)CCCC/C=C(\c1ccccc1)c1cccnc1	nt	17.2%	-15.3%	nt
CC(C)COC(=O)NCCCOC(=O)Nc1ccccc1	0.0%	6.6%	-6.4%[0.074 µM]	-4.1
CC(C)CO/N=C1/[C@H]2O[C@@H]2[C@@H](O)[C@H]2[C@H]1CCn1c(=O)n(C)c(=O)n12	-1.4%[17.5 µM]	nt	-6.3%[10 µM]	nt
COC(=O)c1oc2ccc(OC)cc2c1N	5.6%	2.82µM*	-94.3%[10 µM]	-3.0
CCCCC[C@H](O)C/C=C1/C(=O)C=C[C@@H]1C/C=C\CCCC(=O)O	-20.1%	nt	11.2µM*	-3.5
COc1cccc(C2=Nn3c(nnc3-c3ccccc3C)SC2)c1	13.8%	nt	nt	nt
CCOc1ccc(C(=O)N/N=C(/C)C2C(=O)c3ccccc3C2=O)cc1	-6.2%	10µM*	9.9%[10 µM]	1.9
O=[N+]([O-])c1c(NCCCO)cc(Sc2nc3ccccc3s2)c2nonc12	-9.9%	6.31µM*	-132.2%	-3.5
Cc1ccc(NC(=O)c2ccccc2)cc1	0.6%	10.2%	-59.4%	3.8
O=C1CC(Nc2ccccc2)C(=O)N1CCc1ccccc1 (configuration not stated)	-0.6%	-9.7%	23.1%	5.5
CC(C)C[C@H](NC(=O)[C@H](CCCCN)NC(=O)[C@H](CCCNC(=N)N)NC(=O)[C@H](C)NC(=O)[C@H](CO)NC(=O)[C@H](CCCCN)NC(=O)[C@H](CCCNC(=N)N)NC(=O)[C@H](C)NC(=O)CNC(=O)[C@@H](NC(=O)[C@H](Cc1ccccc1)NC(=O)CNC(=O)CNC(=O)[C@@H](N)Cc1ccccc1)[C@H](C)O)C(=O)N[C@@H](C)C(=O)N[C@@H](CC(N)=O)C(=O)N[C@@H](CCC(N)=O)C(=O)O	-6.0%	nt	-5.2%	nt
O=C1C=CC(=O)C(C2=C3C(=O)N(CCc4ccccc4)CC(=O)N3CCC2)=C1	4.4%	7.08µM*	nt	5.8
CC[C@H](C)[C@H](NC(=O)[C@H](Cc1ccc(O)cc1)NC(=O)[C@H](CCCNC(=N)N)NC(=O)[C@H](CCCNC(=N)N)NC(=O)[C@H](CC(C)C)NC(=O)[C@H](CCC(N)=O)NC(=O)[C@@H](NC(=O)[C@H](CCC(=O)O)NC(=O)[C@H](Cc1ccc(O)cc1)NC(=O)[C@H](CCC(N)=O)NC(=O)[C@H](C)NC(=O)[C@H](CCCNC(=N)N)NC(=O)[C@H](CCC(N)=O)NC(=O)[C@H](CCC(=O)O)NC(=O)[C@H](Cc1cnc[nH]1)NC(=O)[C@@H](NC(=O)[C@H](C)NC(=O)[C@H](Cc1ccc(O)cc1)NC(=O)[C@H](CC(=O)O)NC(=O)CNC(=O)[C@@H]1CCCN1C(=O)[C@H](Cc1ccc(O)cc1)NC(=O)[C@H](CCSC)NC(=O)[C@@H]1CCCN1C(=O)[C@H](CCC(=O)O)NC(=O)[C@H](CC(C)C)NC(=O)[C@@H]1CCCN1C(=O)[C@H](C)N)[C@@H](C)O)[C@@H](C)O)C(=O)N[C@@H](CC(N)=O)C(=O)N[C@H](C(=O)N[C@@H](CC(C)C)C(=O)N[C@H](C(=O)N[C@@H](CCCNC(=N)N)C(=O)N1CCC[C@H]1C(=O)N[C@@H](CCCNC(=N)N)C(=O)N[C@@H](Cc1ccc(O)cc1)C(N)=O)[C@@H](C)O)[C@@H](C)O	-24.4%	nt	nt	nt
C(=N\Nc1nc(Nc2ccccc2)nc(Nc2ccccc2)n1)/c1cccnc1	-9.6%	4.47µM*	-9.0%[10 µM]	-11.6
CCOC(=O)N1CCC(Nc2ncnc3c2cnn3-c2ccc(C)cc2C)CC1	-0.8%	12.6µM*	-10.8%	2.7
CCCCCCCC/C=C/CCCCCCCC(=O)NCCOP(=O)(O)O	11.1%	nt	nt	nt
OC[C@@H]1OC(O)[C@H](O)[C@H](O)[C@H]1O (some centres not stated)	3.4%	nt	nt	nt
COc1cc2c(cc1OC)C1(Nc3c-2c(C)nn3-c2ccccc2)C(=O)Nc2ccccc21 (configuration not stated)	7.1%	-5.2%	3.55µM*	-8.8
Cc1cc(C)c2nc(SC(C)C#N)cc(C)c2c1 (configuration not stated)	-6.0%	-15.6%	0.631µM*	-11.2
Fc1ccc(Nc2ncnc3sc4c(c23)CCC4)cc1	4.6%	?	-24.1%[10 µM]	2.0
C[C@@H](C[C@@H](O)[C@H](O)C(C)(C)O)[C@@H]1CC[C@]2(C)C3=CC[C@H]4C(C)(C)C(=O)CC[C@]4(C)[C@H]3CC[C@@]12C	-11.9%	35.5µM*	nt	-20.6
SMILES	GLA spleen mod	HTT aggregate	HTT ATP protect	GLA inh pH 4.5
CC(C)C[C@H](NC(=O)[C@H](Cc1cnc[nH]1)NC(=O)[C@@H](N)Cc1cnc[nH]1)C(=O)NCC(=O)NCC(=O)N[C@@H](C)C(=O)N[C@@H](CCCCN)C(=O)N[C@@H](CCC(N)=O)C(=O)N[C@@H](C)C(=O)NCC(=O)N[C@@H](CC(=O)O)C(=O)N[C@H](C(=O)O)C(C)C	-8.9%	nt	nt	nt
Cc1ccc(-c2csc(=Nc3cccnc3)n2CCCn2ccnc2)cc1C	-1.8%	3.55µM*	-9.3%[10 µM]	0.0
C=CC[n+]1c(-c2ccc(C)cc2)csc1Nc1ccc(NC(C)=O)cc1	-17.6%	?	-34.5%	3.1
CCCc1nc2ccccc2c(=O)n1/N=C/c1c(C)[nH]n(-c2ccc(C)cc2)c1=O	6.2%	17.8µM*	-5.6%[0.074 µM]	8.5
CC(=O)NC1[C@H]([C@H](O)[C@H](O)CO)OC(C(=O)O)=C[C@H]1N=C(N)N (some centres not stated)	nt	2.4%	12.2%	nt
CC(=O)Oc1c(S(=O)(=O)c2ccccc2)c(C)nn1C(C)(C)C	-4.2%	0.4%	-0.4%	-0.1
O=C(N/N=C/c1sc2ccccc2c1O)c1cccc2ccccc12	-12.2%	1.41µM*	-87.0%[10 µM]	-0.8
COc1ccc2c(c1)C(=O)[C@H](OC(=O)Nc1ccc(OC(F)F)cc1)[C@@H](c1ccc(OC)c(Br)c1)O2	3.0%	nt	16.9%	-2.6
O=c1c2ccccc2nc2n1-c1ccccc1CCC2	12.4%	-22.6%	-13.6%	5.5
Cc1ccccc1NC(=S)NCCc1ccccc1	1.9%	10.6%	-35.7%[0.074 µM]	5.4
O=C(c1cc(COc2ccc(F)cc2Cl)on1)N1CCC(OCc2cccnc2)CC1	-6.5%	11.2µM*	-55.6%	0.2
CCC[C@@H]1O[C@@H]2C[C@@H]3[C@@H]4CCC5=CC(=O)C=C[C@@]5(C)[C@H]4[C@H](O)C[C@@]3(C)[C@@]2(C(=O)CO)O1	nt	nt	10.0%[1.9 µM]	nt
O=C(Nc1nnc(C(F)(F)F)s1)C1COc2ccccc2O1 (configuration not stated)	-0.5%	25.1µM*	-23.3%	1.6
C=C1C(n2cnc3c(=O)[nH]c(N)nc32)C[C@H](O)[C@H]1CO (some centres not stated)	nt	-29.7%	3.5%	nt
CCOC(=O)C1=C[C@@H](C(=O)OCC)[C@@H]2C3=C(C(=O)C2(C)C)[C@H](c2ccccc2)[C@@H]2C(=O)N(c4ccccc4)C(=O)[C@@H]2[C@@H]3C1	-6.0%	nt	nt	nt
O=C(C#Cc1ccccc1)c1cccc([N+](=O)[O-])c1	2.6%	12.6µM*	-92.0%	-3.3
CC(C)COC(=O)NCCOC(=O)Nc1cccc(Cl)c1	-0.7%	10µM*	-13.2%[10 µM]	0.6
O=C(Nc1ccc2c(c1)CCC2)C1CCCN(c2ncccn2)C1 (configuration not stated)	1.3%	8.7%	-21.9%[10 µM]	-0.3
O=C(Cc1ccc(Cl)cc1)Nc1ccc(N2CCN(C(=O)c3ccco3)CC2)c(Cl)c1	34.1%	10µM*	-4.2%[0.074 µM]	-12.2
Cc1nc2c(Br)cc(Br)cc2cc1O	3.3%	11.2µM*	-1.9%	-7.3
COC(=O)[C@@H](NC(=O)N1CCc2nc(-c3ccc(OC)cc3C)c3c(c2C1)CO[C@@H](c1ccccc1)C3)C(C)C	2.5%[17.5 µM]	nt	19.3%[10 µM]	-3.8
CCn1c(-c2ccc(N(C)C)cc2)nc2ccccc21	17.6%	10µM*	-96.9%	11.1
CCCCCCCC[n+]1c(C)n(-c2ccccc2)c2ccc(NC(C)=O)cc21	6.4%	10µM*	-35.6%	-5.1
CCN1/C(=C/C=C/c2sc3ccccc3[n+]2CC)Sc2ccccc21	nt	2µM*	-97.1%	nt
CC[n+]1c(/C=C(\C)SC)sc2ccccc21	-1.1%	-29.6%	-15.9%	-5.5
O=S(=O)(c1ccc(N2CCCC2)cc1)C(F)(F)F	8.9%	10µM*	-2.6%	-7.6
CCCc1nc2ccccc2c(=O)n1/N=C/c1ccccc1O	-13.0%	10µM*	-13.8%[0.074 µM]	-0.6
